Only some compounds are listed: those with a hit (about 3% of all), similar ones and a draw of the others.
Insulin prom inh: TRM-6 insulin promoter activity inhibition. inhibition, % at 2 µM. 0.9% of 130,000 active. TRM-6 cells (human fetal islet line), insulin promoter-eGFP reporter, imaging; reporter expression induced with tamoxifen;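 active = inhibition above the mean plus 3 SD, with well images judged a real hit on visual review, cut at about 60% in these data, passing the limit was not always enough; inconclusive = inhibition over the cutoff but images rejected on review; inactive = inhibition not above the cutoff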
SDO1 yeast rescue: restores growth of sdo1-depleted yeast; S. cerevisiae sdo1-depleted JHY4D growth rescue, OD600 30 h; hits give high values; pdr5 snq2 efflux-pump mutant strain; z-score at 10 µM; 0.21% of 140,000 active; AID 817;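 active = z-score above 3 at both the 24 hr and the 30 hr optical density reads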
Measles CPE: protection of cells from measles virus. 1.5% of 140,000 active. Measles virus-infected cells, CPE protection, absorbance. protection (pct of control), % at 4 µM. AID 841; in the data active = protection mostly above about 24%, no sharp cut-off; inactive = mostly below about 26%
ROMK primary: modulates human ROMK potassium channel activity. 2% of 130,000 active. P48048. B-score at 10 µM. Tet-inducible ROMK, thallium flux fluorescence; actives lie on both sides;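 active = signal ratio slope over the read window, or its plate-corrected B-score, at least 3 SD from the plate mean, either direction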;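 note: B-score of the F/F0 ratio slope over 7 to 12 s after thallium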
Target sequence (P48048 whole entry, looked up): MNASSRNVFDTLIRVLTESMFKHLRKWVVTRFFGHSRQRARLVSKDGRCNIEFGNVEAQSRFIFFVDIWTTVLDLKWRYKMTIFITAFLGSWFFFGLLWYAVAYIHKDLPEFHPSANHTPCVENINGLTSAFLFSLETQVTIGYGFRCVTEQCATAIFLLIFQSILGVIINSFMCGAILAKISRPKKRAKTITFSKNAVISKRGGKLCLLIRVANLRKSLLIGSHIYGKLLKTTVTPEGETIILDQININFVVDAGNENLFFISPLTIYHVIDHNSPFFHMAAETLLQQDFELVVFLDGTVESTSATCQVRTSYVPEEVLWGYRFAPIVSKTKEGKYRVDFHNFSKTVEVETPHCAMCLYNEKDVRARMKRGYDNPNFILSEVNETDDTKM
SDO1 rescue DR: SDO1-depleted yeast growth rescue confirmation | shares compounds with SDO1 yeast rescue | OD recovery (test concentration not listed) | AID 949 | 44% of 440 active | S. cerevisiae JHY4D (SDO1-depleted) growth rescue, OD600, 30 h; hits give high values; efflux-deficient strain, SNQ2 and PDR5 mutated;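 active = yeast growth recovered at 30 hours, either rising with dose fitted slope above 0.001 or with average optical density gain above 0.07, some results past the limit were not filed as active; inactive = growth falling with dose or no effect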
ROMK hit retest: human ROMK channel modulation, retest confirmation | AID 1917 | ROMK thallium flux, fluorescence ratio; hits give low values | 54% of 3,000 active | normalized thallium flux (F/F0 slope) at 10 µM | shares compounds with ROMK primary;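 active = Flux at 10 µM at least 3 SD below or above vehicle control mean in one or both replicates; inconclusive = no clear call, values can overlap the other calls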
Numbers stand for hits; 0 = inactive; ? = inconclusive; - = no result given.

SMILES	Insulin prom inh	SDO1 yeast rescue	Measles CPE	ROMK primary	ROMK hit retest	others
CCOc1ccc(/C=C/C(=O)NCc2ccccc2)cc1	0	0	0	0	-
CCCN1C(=O)c2cc(C(=O)Nc3ccc(OC)c(OC)c3)ccc2C1Nc1ccc(OC)c(OC)c1 (configuration not stated)	0	-	-	0	-
CCc1ccc(S(=O)(=O)NCCc2csc(-c3ccccc3)n2)s1	0	4.3	0	-3.4	0	SDO1 rescue DR=0
C=CC[n+]1c(-c2ccc(Cl)cc2Cl)csc1Nc1ccc(NC(C)=O)cc1	-	-	-	2.5	0
N#C/C(=C\c1ccncc1)c1nc2ccccc2c(=O)[nH]1	-	-	-	-4.9	0.051
C/C(=C\c1ccccc1)C(=O)Nc1nccs1	-	-	-	1.08	?
CCOC(=O)c1c(NC(=S)Nc2ccccc2)sc2c1CCN(CCc1ccccc1)C2	0	0	0	-	0.061
CC(C)(C)OC(=O)NCCCCCc1nnc(SCC(=O)Nc2cccc(Cl)c2)o1	0	0	0	-4.9	0.064
N#CC1=C(N)C(C#N)(C#N)[C@H](c2ccncc2)[C@H]2CC3(CC=C12)OCCO3	0	0	0	-3.8	?
Cc1nc(SCc2cccc(Oc3ccccc3)c2)n[nH]1	0	0	0	-	-
COc1ccc(Cn2c(-c3ccc(OC)cc3)nc3ccccc32)cc1	0	0	0	-2.5	?
CCN(CC)S(=O)(=O)c1ccc(OC)c(NC(=S)Nc2cc(C)ccc2C)c1	0	0	0	0	-
Cc1cn2c(-c3ccc(Cl)cc3)nnc2s1	-	0	0	-	0
Cc1cc2c3c(c1)C(C)CC(C)(C)N3C(=O)C2=O (configuration not stated)	0	-	-	3.1	?
COCCN1C(=O)C(O)=C(C(=O)c2ccco2)C1c1cccc(Oc2ccccc2)c1 (configuration not stated)	-	9	0	-	-	SDO1 rescue DR=0.076
C#CCOCCOCCOCCNc1nc(N2CCN(C(=O)[C@H]([C@@H](C)O)n3cc(CCCCN)nn3)CC2)nc(N2CCN(C(=O)[C@H](Cc3ccc(O)cc3)n3cc(CCO)nn3)CC2)n1	0	0	0	2	0
CCOC(=O)C(NCCc1ccccc1)(NC(=O)CC)C(F)(F)F (configuration not stated)	-	0	0	0	-
COc1ccc(/C=C2/SC(c3ccc(C)cc3)=NC2=O)cc1OC	-	0	0	-3.2	0.053
CCOc1ccccc1CNS(=O)(=O)c1ccc2c(c1)oc(=O)n2C	-	0	0	-	-
CCN1C(=O)C2C(c3cccc(F)c3)NC(CC)(C(=O)OC)C2C1=O (configuration not stated)	-	0	0	0	-
CCOc1ccccc1CNS(=O)(=O)c1ccc2[nH]c(=O)sc2c1	-	0	0	-3.5	0
O=C(/C=C/c1ccc(Cl)cc1)c1cccnc1	0	0	0	-8.1	0.043
CC(C)c1ccccc1NC(=S)NCCCn1ccnc1	0	-	-	-	-
COc1ccccc1Cn1c(CCCO)nc2ccccc21	0	0	0	-3.8	?
COc1ccc2c(-c3cc4ccc(OCc5ccc(F)cc5)cc4oc3=O)cc(=O)oc2c1	0	16	0	-	-	SDO1 rescue DR=0
SMILES	Insulin prom inh	SDO1 yeast rescue	Measles CPE	ROMK primary	ROMK hit retest	others
CSc1ccc(/C=C(\C#N)C(=O)NC2CCCCC2C)cc1 (configuration not stated)	0	0	0	-3.1	0.046
Cc1ccc(CSc2nnc3c(n2)OC2(Nc4ccccc4-3)C(=O)Nc3ccc(F)cc32)cc1 (configuration not stated)	-	0	0	0	-
CC(OC(=O)c1c2c(nc3ccccc13)/C(=C\c1ccc3c(c1)OCO3)CCC2)C(=O)Nc1ccc(S(N)(=O)=O)cc1 (configuration not stated)	0	0	0	-	-	SDO1 rescue DR=0.085
O=C(CSc1nnc(-c2ccc(S(=O)(=O)N3CCCC3)cc2)o1)NCc1ccco1	0	0	0	-	-	SDO1 rescue DR=0
COC(=O)c1cc(F)c(-n2cncn2)c(F)c1	0	0	0	-	-
COc1ccc(NC(=S)N(CCCN2CCC(C)CC2)Cc2cccs2)cc1Cl	-	-	-	-5.16	0.0553
CCc1ccc(/C(C)=N/NC(=O)c2ccccn2)cc1	0	-	-	0	-
COc1cc(/C=N/NC(=O)c2ccc(F)cc2)ccc1OC(=O)c1ccco1	0	0	0	0	-
COc1ccc(OC)c(-c2cc(C(=O)Nc3c(C)nn(Cc4ccccc4)c3C)no2)c1	0	0	0	0	-
CCOC(=O)N1C=CC=C[C@@H]2[C@@H](N3C(=O)c4ccccc4C3=O)C(=O)N21	0	0	0	0	-
COc1cccc(-c2cc(C(=O)NCC3CCCO3)c3ccccc3n2)c1 (configuration not stated)	0	0	0	-	-
COC(=O)/C=C1\OC(c2ccccc2)=CC1=O	0	0	0	0	-
COC(=O)Cc1c(C)c2ccc(OCC(=O)N(C)C)cc2oc1=O	0	0	0	1.4	0
O=S(=O)(c1cccc(Cl)c1)N1CCCC1	0	0	0	-	-
COc1ccc(/C=C/C(=O)c2cc(Br)ccc2OC(=O)c2ccco2)cc1OC	0	0	0	0	0
N#C/C(=C1\CCCN1)c1nc2ccccc2c(=O)[nH]1	0	0	0	0	-
Cc1cccc(Nc2nc(N)nc(CCl)n2)c1C	-	-	-	0	-
CCc1cccc(NC(=O)Cc2ccc([N+](=O)[O-])cc2)c1	0	0	0	0	-
Cc1c(NC(=O)/C(C#N)=C/c2ccc(-c3ccccc3Cl)o2)c(=O)n(-c2ccccc2)n1C	-	0	0	-	0.056
CCN(CC)CCOC(=O)c1ccc(NC(=O)c2ccc(Cl)c(S(=O)(=O)N3CCCCCC3)c2)cc1	0	-	-	0	0
Cc1nn(C)cc1CNC(=O)C1C2CCC(O2)C1C(=O)O (configuration not stated)	-	0	0	0	-
CC(C)(C)C(=O)NNC(=O)c1cc(C(C)(C)C)nn1Cc1ccccc1	-	-	-	0	-
CN1CCN(c2ccc(S(=O)(=O)N3CCCCC3)cc2NC(=O)Cc2ccc(Cl)cc2)CC1	-	0	0	-	-
COCCN1Cc2cccc(C(=O)N3CCN(c4cc(C)ccc4C)CC3)c2C1=O	-	0	0	-	-
Cc1ccc(CNc2cnn(C34CC5CC(CC(C5)C3)C4)c(=O)c2Cl)cc1	0	0	0	0	-
SMILES	Insulin prom inh	SDO1 yeast rescue	Measles CPE	ROMK primary	ROMK hit retest	others
COc1ccc(/C=C(\NC(=O)c2ccccc2)C(=O)OCC2CCCN3CCCCC23)cc1OC (configuration not stated)	0	-	-	0	-
COc1ccc(OC)c(NC(=O)C2CCN(Cc3cnn(-c4ccccc4)c3-n3cccc3)CC2)c1	0	0	0	0	-
Cc1cccc(OCc2nnc(SCC(=O)Nc3ncc(C)s3)o2)c1	-	-	-	0	-
CC(=O)Nc1ncc2c(n1)CC(c1ccco1)CC2=O (configuration not stated)	0	0	0	0	-
CCOc1ccc(NC(=O)N2CCC(C(N)=O)(N3CCCCC3)CC2)cc1	-	13	0	0	-	SDO1 rescue DR=0
CN1CCN(CCCN2c3ccccc3Sc3ccc(Cl)cc32)CC1	0	0	0	-	0.0481
